# Data from PubChem BioAssay (NCATS).
# Results filed as inconclusive are left out. Unmarked numbers belong to inactive results. Calls of active or inactive are those of the source. Calls come from the whole dose curve; as a rule, active = well fitted curve in the direction sought with a large enough effect; inconclusive = small, poorly fitted or top-dose-only effect, or another doubt; inactive = no such curve, though single readings can be large; an effect the other way counts as inactive or inconclusive. Where a SMILES comes first, the peptide text is derived from it.
# Key:
# [1] = system: Zika virus NS2B-NS3 protease; assay: Primary screen GU AMC qHTS for Zika virus inhibitors (AID 1347154);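 note: 0% = no-inhibitor control and -100% = no-enzyme control; nearly all actives have a fitted effect of over 70% in size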
# Outline: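 Fluorogenic AMC-substrate cleavage by noncovalent NS2B-NS3 protease complex (25 nM, pH 8.0 Tris buffer with Tween 20) followed for 15 minutes at room temperature (~20% conversion). Percent inhibition from ex340/em450 signal change, fitted by 4-parameter Hill equation.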
# [2] = Confirmatory qHTS for small molecule stabilizers of the endoplasmic reticulum resident proteome: Secreted ER Calcium Modulated Protein (SERCaMP) assay (AID 1508628); note: nearly all actives have a fitted effect of over 40% in size; note: potency is the fitted concentration of half-maximal effect;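 for activity change, negative = decrease: SH-SY5Y cells given compound 16 h then thapsigargin 100 nM for 4 h; series mostly up to about 76 µM; % is set by controls: 0 for no effect and ±100 for the full control effect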
# Outline: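 GLuc-SERCaMP-expressing SH-SY5Y cells, pretreated 16 h with compound, are challenged with thapsigargin to empty ER calcium stores; after 4 h, coelenterazine is added directly to the medium and luminescence is imaged.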
# [3] = Cell Viability qHTS for small molecule stabilizers of the endoplasmic reticulum resident proteome (AID 1508629); details: cell viability counter-screen, 100 nM thapsigargin for final 4 h;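 note: human SH-SY5Y neuroblastoma cells carrying the GLuc-SERCaMP reporter; compound exposure about 46 h in total before the viability read; % is set by controls: 0 for no effect and ±100 for the full control effect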
structure (smiles),measurement,setting,value
CC(C)C[C@H](NC(=O)[C@H](Cc1ccccc1)NC(=O)CNC(=O)[C@H](C)NC(=O)[C@@H](N)Cc1ccc(O)cc1)C(=O)O,"activity change, negative = inhibition",[1],14.3% [at 6.83 µM]
same,"activity change, negative = decrease",[2],16.6% [at 9.4 µM]
same,max response,[3],9.07%
O=C(/C=C/c1ccc(Cl)cc1)N[C@@]12CCC(=O)[C@@H]3Oc4c(O)ccc5c4[C@@]31CCN(CC1CC1)C2C5,Potency,[1],inactive
CCC(Sc1ccccc1)C(=O)OC1CC2CCC(C1)N2C (configuration not stated),Potency,[1],inactive
same,Potency,[2],5.62 µM (active)
c1ccc2sc(C3(N4CCCC4)CCCCC3)cc2c1,Potency,[1],inactive
same,Potency,[2],39.8 µM (active)
C(=C\c1ccccc1)/CN1CCN(CCOC(c2ccccc2)c2ccccc2)CC1,Potency,[1],inactive
CC(C)C[C@H](NC(=O)[C@H](Cc1ccccc1)NC(=O)CNC(=O)[C@H](CS)N(C(=O)[C@@H](N)Cc1ccc(O)cc1)C(C)(C)C)C(=O)N([C@H](C(=O)O)[C@H](C)O)C(C)(C)C (HELM PEPTIDE1{Y.[CC(C)(C)N([C@@H](CS)C(=O)[*:2])[*:1]].G.F.L.[C[C@H](O)[C@@H](C(=O)O)N(C(C)(C)C)[*:1]]}$$$$V2.0),"activity change, negative = inhibition",[1],12.2% [at 6.83 µM]
C[C@H](NC(=O)[C@@H](N)Cc1ccc(O)cc1)C(=O)NCC(=O)N(C)[C@@H](Cc1ccccc1)C(=O)N[C@H](CO)CCS(C)=O (some centres not stated),"activity change, negative = inhibition",[1],4.8% [at 6.83 µM]
CSCC[C@H](NC(=O)[C@H](Cc1ccccc1)NC(=O)CNC(=O)CNC(=O)[C@@H](N)Cc1ccc(O)cc1)C(=O)O,"activity change, negative = inhibition",[1],-0.9% [at 6.83 µM]
